According to PubChem BioAssay (EPA / NIEHS):
Where “and” joins values, the source holds several entries; their conditions need not be identical. Equal entries are not always repeated. The source holds several records for some structures; these can differ, active in one and inactive in another. Calls of active or inactive are those of the source. The calls were made as follows: active = hit-call score of the fitted dose curve at least 0.9, where 1 is the maximum; inactive = score below 0.9.

What was measured:
[1] = target: Bile acid receptor (Homo sapiens) (UniProt Q96RI1); test: ATG_IR1_CIS: Attagene CIS-FACTORIAL HepG2 Assay for human Nuclear Receptor Subfamily 1 Group H Member 4 (NR1H4), IR1 submotif (AID 2282946); conditions: IR1 reporter transcription, actives raise or lower the signal
Summary of the method: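 Transient MRTU transfection, HepG2; 24 h dosing; RNA → RT-PCR → 6-FAM primer extension → HpaI digest → capillary electrophoresis fluorescence. Gain/loss of signal fitted relative to DMSO.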

[2] = ATG_GRE_CIS: Attagene CIS-FACTORIAL HepG2 Assay for human Glucocorticoid Response Elements (GRE) (AID 2282947); conditions: HepG2 GRE cis-reporter, Attagene multiplex mRNA; actives raise or lower the signal
Summary of the method: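 Following 24 h chemical exposure of transiently transfected HepG2 cells, total RNA was reverse-transcribed and reporter cDNA amplified, fluorescently labelled and sized by capillary electrophoresis. Signal gain or loss was fitted relative to DMSO vehicle.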

[3] = ATG_ISRE_CIS: Attagene CIS-FACTORIAL HepG2 Assay for human Interferon Regulatory Factor 1 (IRF1) binding to an Interferon-Stimulated Response Element (ISRE) (AID 2282948); conditions: HepG2 ISRE cis-reporter (Attagene), mRNA transcription readout; actives raise or lower the signal
Summary of the method: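 Cell-based cis-reporter assay; HepG2; 24 h exposure; reporter mRNA by RT-PCR plus capillary electrophoresis fluorescence; activity in either direction scored relative to DMSO.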

[4] = ATG_M_32_CIS: Attagene CIS-FACTORIAL HepG2 Assay for M32 Transcription Factor (Internal Marker) (AID 2282949); conditions: HepG2 Attagene cis-factorial M32 reporter, mRNA; actives raise or lower the signal;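 also: background control marker of the multiplexed CIS panel rather than a real target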
Summary of the method: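 Fluorescent capillary electrophoresis peaks of HpaI-digested, FAM-labelled RT-PCR reporter products give the signal. Source: transiently transfected human liver HepG2 cells, 24 h after chemical dosing; bidirectional fitting against DMSO.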

[5] = ATG_M_06_CIS: Attagene CIS-FACTORIAL HepG2 Assay for M06 Transcription Factor (Internal Marker) (AID 2282950); conditions: HepG2 Attagene CIS-FACTORIAL M06 internal marker reporter; actives raise or lower the signal
Summary of the method: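 Serves as a background control readout. Transfected HepG2 exposed to compounds for 24 h, then reporter transcripts quantified by fluorescent RT-PCR and capillary electrophoresis. Both directions fitted against DMSO baseline.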

[6] = target: Hypoxia-inducible factor 1-alpha (Homo sapiens) (UniProt Q16665); test: ATG_HIF1a_CIS: Attagene CIS-FACTORIAL HepG2 Assay for human Hypoxia Inducible Factor 1 (HIF1A) (AID 2282951); conditions: HepG2 Attagene cis-factorial HIF1a reporter transcription; actives raise or lower the signal
Summary of the method: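 Endogenous-TF cis reporter readout, human HepG2 cells, 24 h incubation; mRNA detected via RT-PCR and capillary electrophoresis fluorescence; DMSO-normalised bidirectional fitting.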

[7] = target: Hepatocyte nuclear factor 6 (Homo sapiens) (UniProt Q9UBC0); test: ATG_HNF6_CIS: Attagene CIS-FACTORIAL HepG2 Assay for human Hepatocyte Nuclear Factor 6 (HNF6) (AID 2282952); conditions: HepG2 Attagene cis-factorial HNF6 reporter transcription; actives raise or lower the signal
Summary of the method: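 HepG2 cells transiently transfected with cis-element-driven multiplexed reporter units measuring endogenous transcription factor activity. After 24 h exposure, reporter mRNA quantified by RT-PCR, FAM-labelled fragments and capillary electrophoresis; bidirectional fitting versus DMSO.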

[8] = target: Heat shock factor protein 1 (Homo sapiens) (UniProt Q00613); test: ATG_HSE_CIS: Attagene CIS-FACTORIAL HepG2 Assay for human Heat Shock Transcription Factor 1 (HSE) (AID 2282953); conditions: HepG2 HSE cis-reporter, Attagene RNA transcription; actives raise or lower the signal
Summary of the method: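 Endogenous transcription factor activity in transiently transfected HepG2, read as reporter mRNA by RT-PCR with fluorescent capillary electrophoresis after 24 h. Gain or loss of signal fitted versus DMSO baseline.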

[9] = ATG_MRE_CIS: Attagene CIS-FACTORIAL HepG2 Assay for human Metal Responsive Element (MRE) (AID 2282954); conditions: HepG2 MRE cis-reporter transcription, Attagene multiplex; actives raise or lower the signal
Summary of the method: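 Step one: transfect HepG2 with cis-regulated reporter units. Step two: dose 24 h. Step three: isolate RNA, RT-PCR, 6-FAM label, HpaI digest, capillary electrophoresis. Fit bidirectionally to DMSO.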

[10] = ATG_PBREM_CIS: Attagene CIS-FACTORIAL HepG2 Assay for human Phenobarbital-responsive Enhancer Module (PBREM) (AID 2282955); conditions: HepG2 PBREM cis-reporter, Attagene multiplexed transcription; actives raise or lower the signal
Summary of the method: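 Readout: reporter mRNA, fluorescent RT-PCR fragments separated by capillary electrophoresis. System: HepG2 transiently transfected with cis-regulated reporter units. Exposure: 24 h. Analysis: bidirectional, DMSO baseline.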

Measured: AC50

Chain of Heat shock factor protein 1 (Homo sapiens) (Q00613 whole entry, looked up): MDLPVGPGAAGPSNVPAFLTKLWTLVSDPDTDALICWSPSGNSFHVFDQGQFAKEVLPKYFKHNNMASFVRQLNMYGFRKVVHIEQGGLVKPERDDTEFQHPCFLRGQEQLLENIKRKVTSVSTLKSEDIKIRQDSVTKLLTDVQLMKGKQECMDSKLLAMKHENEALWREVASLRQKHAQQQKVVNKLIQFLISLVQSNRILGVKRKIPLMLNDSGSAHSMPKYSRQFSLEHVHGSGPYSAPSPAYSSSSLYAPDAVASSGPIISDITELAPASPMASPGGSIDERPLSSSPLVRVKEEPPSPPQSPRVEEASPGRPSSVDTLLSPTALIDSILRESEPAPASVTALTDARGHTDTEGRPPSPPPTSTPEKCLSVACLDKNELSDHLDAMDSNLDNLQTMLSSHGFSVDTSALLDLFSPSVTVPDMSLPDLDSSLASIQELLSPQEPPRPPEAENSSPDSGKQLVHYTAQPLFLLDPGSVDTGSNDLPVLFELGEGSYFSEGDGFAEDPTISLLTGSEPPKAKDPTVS
Chain of Hepatocyte nuclear factor 6 (Homo sapiens) (Q9UBC0 whole entry, looked up, the tested form may be a part): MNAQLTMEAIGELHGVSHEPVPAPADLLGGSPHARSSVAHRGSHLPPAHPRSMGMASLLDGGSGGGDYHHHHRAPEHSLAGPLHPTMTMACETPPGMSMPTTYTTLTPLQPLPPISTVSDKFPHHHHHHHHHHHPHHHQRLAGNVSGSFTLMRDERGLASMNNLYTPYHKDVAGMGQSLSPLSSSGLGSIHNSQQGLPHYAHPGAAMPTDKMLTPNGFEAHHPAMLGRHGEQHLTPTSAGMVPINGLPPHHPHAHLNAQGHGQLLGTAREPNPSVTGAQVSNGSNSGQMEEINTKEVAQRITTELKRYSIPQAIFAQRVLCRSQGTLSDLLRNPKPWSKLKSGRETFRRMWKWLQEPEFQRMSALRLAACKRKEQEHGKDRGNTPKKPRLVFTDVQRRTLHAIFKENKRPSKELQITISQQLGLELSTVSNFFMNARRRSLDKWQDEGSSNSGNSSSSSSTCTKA
Chain of Hypoxia-inducible factor 1-alpha (Homo sapiens) (Q16665 whole entry, looked up): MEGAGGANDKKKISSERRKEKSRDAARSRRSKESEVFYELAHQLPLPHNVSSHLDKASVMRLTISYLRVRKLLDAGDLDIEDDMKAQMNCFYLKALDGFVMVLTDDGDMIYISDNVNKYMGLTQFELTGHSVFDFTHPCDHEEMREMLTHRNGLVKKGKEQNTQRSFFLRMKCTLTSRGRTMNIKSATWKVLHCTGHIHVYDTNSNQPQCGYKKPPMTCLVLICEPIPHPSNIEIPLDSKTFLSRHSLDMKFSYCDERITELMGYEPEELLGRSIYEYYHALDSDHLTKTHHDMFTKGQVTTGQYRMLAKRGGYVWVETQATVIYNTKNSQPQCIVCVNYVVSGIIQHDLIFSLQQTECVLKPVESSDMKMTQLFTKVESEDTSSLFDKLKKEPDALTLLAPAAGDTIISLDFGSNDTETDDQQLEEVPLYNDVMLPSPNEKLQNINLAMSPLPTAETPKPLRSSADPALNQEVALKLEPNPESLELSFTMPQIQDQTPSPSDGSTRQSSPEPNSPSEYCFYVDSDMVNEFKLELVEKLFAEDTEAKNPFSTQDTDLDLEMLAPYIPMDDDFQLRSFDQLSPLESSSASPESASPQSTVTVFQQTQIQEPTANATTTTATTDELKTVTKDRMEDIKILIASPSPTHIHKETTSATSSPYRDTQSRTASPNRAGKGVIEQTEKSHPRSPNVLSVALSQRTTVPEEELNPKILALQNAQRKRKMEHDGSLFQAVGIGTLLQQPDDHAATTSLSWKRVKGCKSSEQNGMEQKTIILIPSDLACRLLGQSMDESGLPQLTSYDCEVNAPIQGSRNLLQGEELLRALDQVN
Chain of Bile acid receptor (Homo sapiens) (Q96RI1 whole entry, looked up): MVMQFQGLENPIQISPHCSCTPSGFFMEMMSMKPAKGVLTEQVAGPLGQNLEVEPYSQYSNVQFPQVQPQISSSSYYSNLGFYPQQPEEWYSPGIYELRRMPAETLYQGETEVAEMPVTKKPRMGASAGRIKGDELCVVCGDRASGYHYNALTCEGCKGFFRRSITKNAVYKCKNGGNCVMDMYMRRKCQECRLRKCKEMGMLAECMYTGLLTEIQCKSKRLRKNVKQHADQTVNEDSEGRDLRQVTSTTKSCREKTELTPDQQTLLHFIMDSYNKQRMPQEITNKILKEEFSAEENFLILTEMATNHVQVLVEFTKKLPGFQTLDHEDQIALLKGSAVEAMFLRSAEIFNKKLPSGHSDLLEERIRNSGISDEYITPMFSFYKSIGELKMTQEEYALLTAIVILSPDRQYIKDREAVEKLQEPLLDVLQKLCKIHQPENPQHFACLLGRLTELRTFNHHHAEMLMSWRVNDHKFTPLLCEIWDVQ

CCCCC(CC)CO (configuration not stated)
inactive: all assays above

CN(C)C(=O)NC1(c2ccccc2)CCN(CCC[C@]2(c3ccc(Cl)c(Cl)c3)CCCN(C(=O)c3ccccc3)C2)CC1
active: [1] 4.21 µM | [9] 4.19 µM
inactive: all other assays above

C=CCc1ccc(OC)c(OC)c1
active: [6] 0.0538 µM
not listed: [10]
inactive: all other assays above

COc1ccc(C(=O)Nc2nc3ccccc3c(NCc3ccccc3)c2C#N)cc1
active: [6] 26.5 µM
inactive: all other assays above

CCCCC(CC)COC(=O)CCCCCCCC(=O)OCC(CC)CCCC (configuration not stated)
active: [6] 61.9 µM
inactive: all other assays above

CC(=O)S[C@H](C(=O)N[C@H]1Cc2ccccc2[C@H]2CCC[C@@H](C(=O)O)N2C1=O)C(C)C
inactive: all assays above

O=C(Oc1ccccc1)c1cccc(C(=O)Oc2ccccc2)c1
inactive: all assays above

CC(C)c1cccc(C(C)C)c1NC(=O)NS(=O)(=O)c1cc(C(C)(C)O)co1
not listed: [10]
inactive: all other assays above

COC(=O)CCCC(=O)OC
inactive: all assays above

CCN(CC)CCOc1ccc(C(=C(Cl)c2ccccc2)c2ccccc2)cc1
inactive: [1] | [2] | [3] | [4] | [5] | [6] | [7] | [8] | [9] | [10]
active: [1] 5.65 µM and 4.78 µM | [6] 9.35 µM | [7] 11.4 µM | [8] 14.3 µM | [9] 13.8 µM

O=C(N[C@@H](c1ccccc1)[C@@H]1CCCCN1)c1cccc(C(F)(F)F)c1Cl
active: [6] 16.6 µM | [7] 62.1 µM | [8] 52.4 µM | [9] 38 µM
inactive: all other assays above

O=C(O)CN(CC(=O)O)CC(=O)O
inactive: all assays above

CC(C)c1cccc(C(C)C)c1
not listed: [10]
inactive: all other assays above

CN(C)CCCN(C)CCCN(C)C
not listed: [10]
inactive: all other assays above

CN(C)C(=O)NC1(c2ccccc2)CCN(CC[C@@]2(c3ccc(F)c(F)c3)CN(C(=O)c3ccccc3)CCO2)CC1
active: [6] 47.9 µM | [9] 57.9 µM
not listed: [10]
inactive: all other assays above

NC(=Nc1ccccc1)Nc1ccccc1
active: [3] 5.79 µM | [9] 28 µM
not listed: [10]
inactive: all other assays above

CCCCCCC(C=O)=Cc1ccccc1
active: [8] 157 µM and 93.3 µM | [9] 137 µM and 89.2 µM
inactive: all other assays above

CSc1ccc(Oc2ccc(S(N)(=O)=O)cc2CN(C)C)cc1C
inactive: all assays above

CCCCCCC(CCCCCCCCCCC(=O)OCC(COC(C)=O)OC(C)=O)OC(C)=O (configuration not stated)
active: [8] 90.7 µM
not listed: [10]
inactive: all other assays above

CC(COCC(C)OC(=O)c1ccccc1)OC(=O)c1ccccc1 (configuration not stated)
inactive: all assays above

CCCCc1nc2cccnc2n1Cc1ccc(-c2ccccc2-c2nnn[nH]2)cc1
inactive: all assays above

O=C1c2c(O)cccc2Cc2cccc(O)c21
active: [6] 26.6 µM
inactive: all other assays above

S=c1[nH]c2ccccc2s1
active: [3] 41.8 µM
inactive: all other assays above

C=CCCCCCCCCCCCC
inactive: all assays above

Cc1cc(Cc2ccc(N)c(C)c2)ccc1N
inactive: all assays above

Cc1cc(SC2=C(O)C[C@@](CCc3ccc(N)cc3)(C(C)C)OC2=O)c(C(C)(C)C)cc1CO
not listed: [10]
inactive: all other assays above

CCCCC(CC)COP(=O)(OCC(CC)CCCC)OCC(CC)CCCC (configuration not stated)
inactive: all assays above

COc1ccc(OC(F)(F)F)cc1CN[C@H]1CCCN[C@H]1c1ccccc1
active: [8] 2.74 µM
inactive: all other assays above

O=C(NS(=O)(=O)/C=C/c1cccs1)c1ccc(F)cc1Br
inactive: all assays above

c1ccc2occc2c1
not listed: [2]
inactive: all other assays above

COC(=O)CCC(=O)OC
not listed: [8]
inactive: all other assays above

Cc1cn([C@H]2C=C[C@@H](CO)O2)c(=O)[nH]c1=O
not listed: [2] | [6]
inactive: all other assays above

Cc1ccc(C(C)(C)C)c(O)c1
active: [3] 138 µM | [9] 145 µM | [10] 150 µM
not listed: [2]
inactive: all other assays above

CCCCCCCCCCCCCCOS(=O)(=O)O
not listed: [1]
inactive: all other assays above

Nc1nc(=S)c2[nH]cnc2[nH]1
not listed: [1]
inactive: all other assays above

CCCCCCCCCC[N+](C)(C)[O-]
not listed: [1] | [10]
inactive: all other assays above

Cn1cnc2c1c(=O)[nH]c(=O)n2C
not listed: [6]
inactive: all other assays above

CCCCOC(=O)CCCCC(=O)OCCCC
active: [2] 178 µM
not listed: [1] | [10]
inactive: all other assays above

CC(C)OC(=O)C(C)(C)Oc1ccc(C(=O)c2ccc(Cl)cc2)cc1
active: [3] 49 µM | [9] 43.6 µM
not listed: [6]
inactive: all other assays above

Cc1c(C)c2c(c(C)c1O)CCC(C)(COc1ccc(CC3SC(=O)NC3=O)cc1)O2 (configuration not stated)
active: [9] 17.4 µM
not listed: [2] | [8]
inactive: all other assays above
